Assay [1] can be described thus: NCI Yeast Anticancer Drug Screen. Data for the rad50 strain (AID 155).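 Note: 0% = growth of vehicle-only cultures of the same strain.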 As to conditions: S. cerevisiae rad50 strain growth inhibition; at 50.0 µM; hits give high values. The gist of the method: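 Vehicle-treated cultures provide the reference for the growth inhibition reported for compound-exposed, repair-deficient yeast.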
Assay [2] in a line: NCI Yeast Anticancer Drug Screen. Data for the mec2-1 strain (AID 157). The following applies: S. cerevisiae mec2-1 strain, at 50.0 µM, hits give high values. In outline: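 Each compound was tested on mec2-1 yeast, a strain altered in DNA damage repair or cell cycle control. Growth inhibition is reported relative to vehicle.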
Assay [3] can be described thus: NCI Yeast Anticancer Drug Screen. Data for the sgs1 mgt1 strain (AID 161).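 Note: 0% = growth of cultures given vehicle only.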 The following applies: S. cerevisiae sgs1 mgt1 strain, at 50.0 µM, hits give high values. The gist of the method: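 Mutant yeast exposed to compound; growth scored against vehicle-only wells.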
Assay [4] in a line: NCI Yeast Anticancer Drug Screen. Data for the cln2 rad14 strain (AID 165).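 Note: 0% = growth equal to vehicle treated cultures.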 The following applies: S. cerevisiae cln2 rad14 strain, at 50.0 µM, hits give high values. The gist of the method:
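Test compounds were added to cln2 rad14 yeast cultures; inhibition of growth was then determined by comparison with vehicle treatment.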

Assay [5] can be described thus: NCI Yeast Anticancer Drug Screen. Data for the bub3 strain (AID 167). As to conditions: S. cerevisiae bub3 mutant strain, at 50.0 µM, hits give high values. The gist of the method:
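Mutant yeast screening strain plus compound; vehicle-treated cultures serve as the 0% inhibition reference.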

Assay [6] is described as follows: NCI Yeast Anticancer Drug Screen. Data for the mlh1 rad18 strain (AID 175). The following applies: S. cerevisiae mlh1 rad18 strain growth inhibition; at 50.0 µM; hits give high values. In outline:
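Inhibition values reflect reduced growth of mutant yeast versus vehicle-treated controls following compound exposure; the mutations affect DNA damage repair.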

Results on 20 molecules are retold here after PubChem BioAssay (NCI).

Compounds without any hit were thinned out: in the full panel of roughly 79,000, 15% have a hit. Values without a mark were called inactive. The source made the active and inactive calls. Cut-off read from the data, not from the text of the source: active = growth inhibition above about 70%; inactive = the rest.

With `O=C(O)C(O)c1ccc(Cl)cc1` (stereo not given), the growth inhibition was 17.7% in assay [1]; -0.65% in assay [2]; -14.8% in assay [3]; -15.1% in assay [4]; 16.1% in assay [5]; 11.2% in assay [6].

On to `CCN(CC)CC(O)c1ccc(Br)cc1` (stereo not given), for which the growth inhibition was 0.85% in assay [1]; -20.1% in assay [2]; -0.25% in assay [3]; -3.55% in assay [4]; 2.65% in assay [5]; 5.7% in assay [6].

`CN(C)C(=S)Oc1c(S(=O)(=O)F)ccc(Cl)c1Cl`: the growth inhibition in assay [1] is 96.3% (active); in assay [2], 88% (active); in assay [3], 98% (active); in assay [4] it was 76.5% (active); in assay [5] it was 95.2% (active); in assay [6], 98.3% (active).

Take `O=[N+]([O-])c1cc([As](=O)(O)O)ccc1S(=O)(=O)O`: the growth inhibition was -0.6% in assay [1]; 7.65% in assay [2]; 7% in assay [3]; -3% in assay [4]; 9.2% in assay [5]; 2.2% in assay [6].

`COC1=CC2CCC3C(CCC4(C)C(OC(C)=O)CCC34)C2(C)CC1` (stereo not given): the growth inhibition in assay [1] is 13.2%; in assay [2], 10.8%; in assay [3] it was 1.2%; in assay [4] it was 4.1%; in assay [5] it was -13.3%; in assay [6], -6.8%.

As to `CC1OC(n2cc(C(N)=O)c3c(N)ncnc32)C(O)C1O` (stereo not given), the growth inhibition was 19.4% in assay [1]; 20.9% in assay [2]; 3.75% in assay [3]; 16.9% in assay [4]; 14.2% in assay [5]; 20.1% in assay [6].

Consider `Cc1ccc(-c2cc(C)n(C)[n+]2C)cc1`, for which the growth inhibition in assay [1] was 8.05%; in assay [2], 7.05%; in assay [3], 8.7%; in assay [4], -20.9%; in assay [5], 9.6%; in assay [6] it was -3.05%.

As for `CCOP(=O)(NC(C)(C)C)OCC`, the growth inhibition was -15.1% in assay [1]; -54% in assay [2]; -21.4% in assay [3]; 8% in assay [4]; -26.1% in assay [5]; -12.8% in assay [6].

Take `S=C([SH2+])[SH2+].S=C([SH2+])[SH2+].[Pt+2].c1ccc(C[P+](c2ccccc2)(c2ccccc2)c2ccccc2)cc1`: the growth inhibition in assay [1] is 44.7%; in assay [2] it was 3.45%; in assay [3] it was 36.2%; in assay [4], -16.6%; in assay [5] it was 3.6%; in assay [6], -0.1%.

As for `C=CCNC(=O)C(Br)C(C)C` (stereo not given), the growth inhibition was -9.8% in assay [1]; -40.8% in assay [2]; -10.6% in assay [3]; 22.9% in assay [4]; -26.9% in assay [5]; -8.2% in assay [6].

For `O=C(Nc1c(Cl)cc([N+](=O)[O-])cc1Cl)C(=O)C1C(=O)NC(=S)NC1=O`, the growth inhibition in assay [1] was 11.9%; in assay [2] it was -28.4%; in assay [3] it was -12.1%; in assay [4] it was 7.65%; in assay [5], 10.6%; in assay [6], -5.9%.

Take `CNC(=O)O/N=C(\SC)C(=O)N(C)C`: the growth inhibition was -39.9% in assay [1]; -27.2% in assay [2]; -5.05% in assay [3]; -31.2% in assay [4]; -3.1% in assay [5]; -1.05% in assay [6].

On to `CC(Br)C(N)=O` (stereo not given), for which the growth inhibition in assay [1] is -14.4%; in assay [2], -17.8%; in assay [3] it was -14.1%; in assay [4] it was -20.4%; in assay [5] it was -4.9%; in assay [6], -13.8%.

Turning to `CN1CN(c2ccccc2)C2(CCN(CCc3cc4ccccc4o3)CC2)C1=O`, the growth inhibition in assay [1] was -30.9%; in assay [2], -10.1%; in assay [3] it was -12.8%; in assay [4], -28.9%; in assay [5] it was 3.4%; in assay [6], -22.2%.

With `BrCCCBr`, the growth inhibition was 15.1% in assay [1]; 5.8% in assay [2]; 14.4% in assay [3]; 10.7% in assay [4]; 12.4% in assay [5]; 21.3% in assay [6].

Turning to `CNC(Cc1ccccc1)c1cccc(OC)c1O` (stereo not given), the growth inhibition in assay [1] is -7.55%; in assay [2], -25.6%; in assay [3] it was -53.6%; in assay [4], -28.4%; in assay [5] it was -14.2%; in assay [6], -10.8%.

Take `COc1ccc(C(=O)/C=C/c2ccccc2)cc1`: the growth inhibition in assay [1] was 2.05%; in assay [2] it was -7.25%; in assay [3], 30.1%; in assay [4] it was 2.45%; in assay [5] it was 42.4%; in assay [6], 19.4%.

With `O=C(O)C(=O)O.[NH2-].[NH2-].[Pt+2]`, the growth inhibition in assay [1] was 8.3%; in assay [2] it was -4.9%; in assay [3] it was 0.15%; in assay [4], -5.05%; in assay [5] it was 2.6%; in assay [6], -3.8%.

For the molecule `CC(C)(C)N.[O]=[Cr](=[O])([OH])[OH]`, the growth inhibition in assay [1] was 20.9%; in assay [2], 7.45%; in assay [3], 29.1%; in assay [4], -2.25%; in assay [5], 21.7%; in assay [6], 21%.

For `C1=C(c2ccccc2)CCN(C2(c3ccccc3)CCCCC2)C1`, the growth inhibition in assay [1] is -5.6%; in assay [2] it was 0.75%; in assay [3] it was -4.2%; in assay [4] it was -33.5%; in assay [5] it was 16.5%; in assay [6], 9.35%.
